# Measured values reported in PubChem BioAssay AID1159580 (chemical genetic matrix, 2015).
# The whole screen tested about 5,500 compounds, of which about 2,000 (36%) were called active. Not shown: some 18% with an inconclusive outcome. The list shows a part of the results. Unmarked numbers belong to inactive results. Cut-off read from the data, not from the text of the source: active = normalized growth mostly below about 0.91 (no sharp cut-off); inconclusive = no clear call, values can overlap the other calls; inactive = mostly above about 0.92.
# Test: chemical genetic growth profiling, strain panel (AID 1159580);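 note: tested at 20 µM; growth read once vehicle control cultures reached saturation at 30 °C; 1 = growth at the plate median or of vehicle wells; lower values mean less growth of the strain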
# Conditions: growth OD
compound,measurement,setting,value
CC(=O)N1CCN(c2ccc(OCC3CO[C@](Cn4ccnc4)(c4ccc(Cl)cc4Cl)O3)cc2)CC1 (some centres undefined),normalized growth,"S. cerevisiae deletion strains, locus YJL187C, strain SWE1, active compounds read low",0.0925 (active)
same,normalized growth,"S. cerevisiae deletion strains, locus YJR043C, strain POL32, active compounds read low",0.094 (active)
same,normalized growth,"S. cerevisiae deletion strains, locus YJR066W, strain TOR1, active compounds read low",0.0283 (active)
same,normalized growth,"S. cerevisiae deletion strains, locus YJR075W, strain HOC1, active compounds read low",0.0852 (active)
same,normalized growth,"S. cerevisiae deletion strains, locus YKL009W, strain mrt4, active compounds read low",0.994
same,normalized growth,"S. cerevisiae deletion strains, locus YKL068W, active compounds read low",0.931 (active)
same,normalized growth,"S. cerevisiae deletion strains, locus YKL085W, strain MDH1 (second series), active compounds read low",0.795 (active)
same,normalized growth,"S. cerevisiae deletion strains, locus YKL085W, strain MDH1, active compounds read low",0.795 (active)
same,normalized growth,"S. cerevisiae deletion strains, locus YKL160W, strain elf1, active compounds read low",0.104 (active)
same,normalized growth,"S. cerevisiae deletion strains, locus YKL190W, strain CNB1, active compounds read low",0.0638 (active)
same,normalized growth,"S. cerevisiae deletion strains, locus YKR001C, strain vps1, active compounds read low",0.112 (active)
same,normalized growth,"S. cerevisiae deletion strains, locus YKR026C, strain gcn3, active compounds read low",0.168 (active)
same,normalized growth,"S. cerevisiae deletion strains, locus YKR091W, strain srl3, active compounds read low",0.108 (active)
same,normalized growth,"S. cerevisiae deletion strains, locus YLL001W, strain dnm1, active compounds read low",0.102 (active)
same,normalized growth,"S. cerevisiae deletion strains, locus YLL026W, active compounds read low",0.0778 (active)
same,normalized growth,"S. cerevisiae deletion strains, locus YLL041C, strain sdh2, active compounds read low",0.0858 (active)
same,normalized growth,"S. cerevisiae deletion strains, locus YLR027C, strain aat2, active compounds read low",0.0792 (active)
same,normalized growth,"S. cerevisiae deletion strains, locus YLR039C, strain RIC1, active compounds read low",0.444 (active)
same,normalized growth,"S. cerevisiae deletion strains, locus YLR058C, strain SHM2, active compounds read low",0.072 (active)
same,normalized growth,"S. cerevisiae deletion strains, locus YLR102C, strain apc9, active compounds read low",0.0929 (active)
same,normalized growth,"S. cerevisiae deletion strains, locus YLR113W, strain HOG1, active compounds read low",0.16 (active)
same,normalized growth,"S. cerevisiae deletion strains, locus YLR221C, strain rsa3, active compounds read low",0.0852 (active)
same,normalized growth,"S. cerevisiae deletion strains, locus YLR258W, strain gsy2, active compounds read low",0.0919 (active)
same,normalized growth,"S. cerevisiae deletion strains, locus YLR262C, strain YPT6 (second series), active compounds read low",0.314 (active)
same,normalized growth,"S. cerevisiae deletion strains, locus YLR262C, strain YPT6, active compounds read low",0.523 (active)
same,normalized growth,"S. cerevisiae deletion strains, locus YLR268W, strain sec22, active compounds read low",0.0953 (active)
same,normalized growth,"S. cerevisiae deletion strains, locus YLR320W, strain mms22, active compounds read low",0.104 (active)
same,normalized growth,"S. cerevisiae deletion strains, locus YLR330W, strain CHS5, active compounds read low",0.0775 (active)
same,normalized growth,"S. cerevisiae deletion strains, locus YLR342W, strain FKS1 (second series), active compounds read low",0.0863 (active)
same,normalized growth,"S. cerevisiae deletion strains, locus YLR342W, strain FKS1, active compounds read low",0.0875 (active)
same,normalized growth,"S. cerevisiae deletion strains, locus YLR357W, strain rsc2, active compounds read low",0.231 (active)
same,normalized growth,"S. cerevisiae deletion strains, locus YLR370C, strain arc18, active compounds read low",0.0894 (active)
same,normalized growth,"S. cerevisiae deletion strains, locus YLR371W, strain rom2, active compounds read low",0.104 (active)
same,normalized growth,"S. cerevisiae deletion strains, locus YLR384C, strain iki3, active compounds read low",0.0857 (active)
same,normalized growth,"S. cerevisiae deletion strains, locus YLR418C, strain cdc73, active compounds read low",0.123 (active)
same,normalized growth,"S. cerevisiae deletion strains, locus YML016C, strain PPZ1, active compounds read low",0.0722 (active)
same,normalized growth,"S. cerevisiae deletion strains, locus YML032C, strain rad52, active compounds read low",0.112 (active)
same,normalized growth,"S. cerevisiae deletion strains, locus YML120C, strain ndi1, active compounds read low",0.0823 (active)
same,normalized growth,"S. cerevisiae deletion strains, locus YML124C, strain tub3, active compounds read low",0.0927 (active)
same,normalized growth,"S. cerevisiae deletion strains, locus YMR058W, strain fet3, active compounds read low",0.0959 (active)
same,normalized growth,"S. cerevisiae deletion strains, locus YMR078C, strain ctf18, active compounds read low",0.112 (active)
same,normalized growth,"S. cerevisiae deletion strains, locus YMR125W, strain sto1, active compounds read low",0.102 (active)
same,normalized growth,"S. cerevisiae deletion strains, locus YMR129W, active compounds read low",0.0847 (active)
same,normalized growth,"S. cerevisiae deletion strains, locus YMR205C, strain PFK2, active compounds read low",0.141 (active)
same,normalized growth,"S. cerevisiae deletion strains, locus YMR223W, strain ubp8, active compounds read low",0.105 (active)
same,normalized growth,"S. cerevisiae deletion strains, locus YMR231W, strain pep5, active compounds read low",0.403 (active)
same,normalized growth,"S. cerevisiae deletion strains, locus YMR263W, strain SAP30, active compounds read low",0.157 (active)
same,normalized growth,"S. cerevisiae deletion strains, locus YMR307W, strain GAS1, active compounds read low",0.159 (active)
same,normalized growth,"S. cerevisiae deletion strains, locus YNL067W, strain RPL9B, active compounds read low",0.0729 (active)
same,normalized growth,"S. cerevisiae deletion strains, locus YNL071W, strain lat1, active compounds read low",0.0698 (active)
same,normalized growth,"S. cerevisiae deletion strains, locus YNL183C, strain NPR1, active compounds read low",0.0744 (active)
same,normalized growth,"S. cerevisiae deletion strains, locus YNL209W, strain ssb2, active compounds read low",0.195 (active)
same,normalized growth,"S. cerevisiae deletion strains, locus YNL233W, strain BNI4, active compounds read low",0.0732 (active)
same,normalized growth,"S. cerevisiae deletion strains, locus YNL248C, strain rpa49, active compounds read low",0.0896 (active)
same,normalized growth,"S. cerevisiae deletion strains, locus YNL250W, strain rad50, active compounds read low",0.896 (active)
same,normalized growth,"S. cerevisiae deletion strains, locus YNL271C, strain bni1, active compounds read low",0.906 (active)
same,normalized growth,"S. cerevisiae deletion strains, locus YNL298W, strain CLA4, active compounds read low",0.246 (active)
same,normalized growth,"S. cerevisiae deletion strains, locus YNL307C, strain MCK1, active compounds read low",0.0791 (active)
same,normalized growth,"S. cerevisiae deletion strains, locus YNL322C, strain KRE1 (second series), active compounds read low",0.115 (active)
same,normalized growth,"S. cerevisiae deletion strains, locus YNR049C, strain mso1, active compounds read low",0.0955 (active)
same,normalized growth,"S. cerevisiae deletion strains, locus YNR052C, strain pop2, active compounds read low",0.144 (active)
same,normalized growth,"S. cerevisiae deletion strains, locus YOL012C, strain htz1",0.25
same,normalized growth,"S. cerevisiae deletion strains, locus YOL147C, strain pex11, active compounds read low",0.0768 (active)
same,normalized growth,"S. cerevisiae deletion strains, locus YOR001W, strain rrp6, active compounds read low",0.0988 (active)
same,normalized growth,"S. cerevisiae deletion strains, locus YOR061W, strain CKA2, active compounds read low",0.125 (active)
same,normalized growth,"S. cerevisiae deletion strains, locus YOR069W, strain VPS5, active compounds read low",0.0927 (active)
same,normalized growth,"S. cerevisiae deletion strains, locus YOR070C, strain gyp1, active compounds read low",0.0793 (active)
same,normalized growth,"S. cerevisiae deletion strains, locus YOR080W, strain dia2, active compounds read low",0.096 (active)
same,normalized growth,"S. cerevisiae deletion strains, locus YOR083W, strain WHI5, active compounds read low",0.136 (active)
same,normalized growth,"S. cerevisiae deletion strains, locus YOR106W, strain vam3, active compounds read low",0.116 (active)
same,normalized growth,"S. cerevisiae deletion strains, locus YOR136W, strain idh2, active compounds read low",0.112 (active)
same,normalized growth,"S. cerevisiae deletion strains, locus YOR144C, strain elg1, active compounds read low",0.0877 (active)
same,normalized growth,"S. cerevisiae deletion strains, locus YOR184W, strain ser1, active compounds read low",0.0917 (active)
same,normalized growth,"S. cerevisiae deletion strains, locus YOR231W, strain MKK1, active compounds read low",0.157 (active)
same,normalized growth,"S. cerevisiae deletion strains, locus YOR265W, strain rbl2, active compounds read low",0.0927 (active)
same,normalized growth,"S. cerevisiae deletion strains, locus YOR270C, strain vph1, active compounds read low",0.112 (active)
same,normalized growth,"S. cerevisiae deletion strains, locus YOR290C, strain snf2, active compounds read low",0.0982 (active)
same,normalized growth,"S. cerevisiae deletion strains, locus YOR316C, strain cot1, active compounds read low",0.0844 (active)
same,normalized growth,"S. cerevisiae deletion strains, locus YPL051W, strain arl3, active compounds read low",0.141 (active)
same,normalized growth,"S. cerevisiae deletion strains, locus YPL078C, strain atp4, active compounds read low",0.0953 (active)
same,normalized growth,"S. cerevisiae deletion strains, locus YPL106C, strain sse1, active compounds read low",0.137 (active)
same,normalized growth,"S. cerevisiae deletion strains, locus YPL240C, strain hsp82, active compounds read low",0.09 (active)
same,normalized growth,"S. cerevisiae deletion strains, locus YPL256C, strain CLN2, active compounds read low",0.182 (active)
same,normalized growth,"S. cerevisiae deletion strains, locus YPR119W, strain clb2, active compounds read low",0.105 (active)
same,normalized growth,"S. cerevisiae deletion strains, locus YPR141C, strain kar3, active compounds read low",0.971
same,normalized growth,"S. cerevisiae deletion strains, locus YPR163C, strain tif3, active compounds read low",0.105 (active)
same,normalized growth,"S. cerevisiae deletion strains, locus YPR167C, strain met16, active compounds read low",0.1 (active)
same,normalized growth,"S. cerevisiae deletion strains, strain wtn01, active compounds read low",0.0951 (active)
same,normalized growth,"S. cerevisiae strains, strain wild type, active compounds read low",0.0668 (active)
